High-throughput results as filed in PubChem.
Tau fluor cs – counter-screen for tau fibril formation inhibitors; tau K18 P301L Alexa594 fluorescence, heparin fibrillization; Potency, µM (series often up to 57.7 µM), without a hit: top-dose activity change, negative = decrease; actives 0.93% (n = 280,000); note: potency is the fitted concentration of half-maximal effect; nearly all actives have a fitted effect of over 55% in size
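Human K18 P301L tau (15 uM unlabeled plus 0.24 uM Alexa 594-labeled, final) in 100 mM sodium acetate pH 7 was mixed with compound and 20 uM heparin and incubated 6 hr at 37 C.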
Tau fibril ThT – blocks human tau fibril formation measured by thioflavin T. P10636. recombinant tau K18 P301L, heparin-induced fibrillization, ThT fluorescence. Potency, µM (top dose mostly 57.4 µM), inactives show at the top dose activity, negative = inhibition, hits mostly inhibitors. actives 2.1% (n = 270,000). AID 1460; note: potency is the fitted concentration of half-maximal effect; nearly all actives have a fitted effect of over 55% in size
Target sequence (P10636 561-689 P618L limits assumed): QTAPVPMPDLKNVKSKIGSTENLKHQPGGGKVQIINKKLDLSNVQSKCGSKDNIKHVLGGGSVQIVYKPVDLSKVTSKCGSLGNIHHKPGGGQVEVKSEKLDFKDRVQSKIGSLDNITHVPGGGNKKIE
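Heparin-induced fibrillization of the P301L-mutant K18 repeat-domain fragment of human tau was followed by ThT binding in quantitative high-throughput format.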
Tau fibril FP – blocks human tau fibril formation measured by polarization. P10636. K18 P301L tau heparin fibrillization, Alexa594 FP, 6 h. Potency, µM (top dose mostly 57.7 µM), for inactives: at the top dose activity, negative = inhibition, hits mostly inhibitors. actives 0.39% (n = 280,000); note: potency is the fitted concentration of half-maximal effect; nearly all actives have a fitted effect of over 55% in size
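Heparin (20 uM) drove fibril formation of recombinant tau K18 P301L, 15 uM unlabeled with 0.24 uM Alexa 594 label, for 6 hr at 37 C in 100 mM sodium acetate pH 7. Fluorescence polarization (555/632 nm) read 1 hr after 30 uM ThT.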
USP1 inh – USP1/UAF1 (human) deubiquitinase inhibition. O94782. recombinant USP1/UAF1, Ub-Rhodamine cleavage fluorescence. Potency, µM (top dose mostly 57.1 µM), without a hit: at the highest dose activity change, negative = inhibition, most hits filed as inhibitors. actives 0.23% (n = 390,000). AID 743255; note: potency is the fitted concentration of half-maximal effect; nearly all actives have a fitted effect of over 60% in size
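High-throughput fluorogenic screen: 1nM USP1/UAF1 complex, Ub-Rho substrate 150nM final, 50mM HEPES pH 7.8 with 0.5mM EDTA, 0.1 mg/ml BSA, 1mM TCEP and 0.01% Tween-20.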
FBPA coupling cs – inhibits coupling enzyme system, counter-screen for aldolase hits. coupling enzyme system counterscreen, AmpLite Red fluorescence. activity change, negative = inhibition, % at 58.2 µM, hits read low. actives 0.67% (n = 290,000); in the data active = activity change below about -30%
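Coupling enzymes only (glyceraldehyde-3-phosphate) + compound, at 57.5 uM final, 10 min RT; add substrate/coupling/AmpLite Red mix, 20 min RT; fluorescence ex 525/em 598 nm. Actives flag coupling-system interference.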
* hit, by the source's call; ? = inconclusive; / = no result given; ! = repeats disagree; [ ] = another dose, or the depositor's remark. Rows were chosen to be rich in hits. Some 2.3% of all compounds tested hit in one or more screens of this group. Unless noted, calls come from the whole dose curve; as a rule, active = well fitted curve in the direction sought with a large enough effect; inconclusive = small, poorly fitted or top-dose-only effect, or another doubt; inactive = no such curve, though single readings can be large; an effect the other way counts as inactive or inconclusive. % is set by controls: 0 for no effect and ±100 for the full control effect.

SMILES | Tau fluor cs | Tau fibril ThT | Tau fibril FP | USP1 inh | FBPA coupling cs
Cc1ccc(S(=O)(=O)N(C(=O)c2ccncc2)c2ccc(OC(=O)c3ccncc3)c3ccccc23)c(C)c1 | ? | 14µM* | ? | -23% | -12
O=c1oc2ccccc2cc1-c1nc2c(s1)CCc1ccccc1-2 | 4% | 7% | 9% | -24% | -81*
Cc1ccc(NC(=O)c2c(C(=O)Nc3ccccc3)sc3nc(C)cc(=O)n23)c(C)c1 | -27% | -16% | ? | -25% | /
O=C(Nc1ccc(N2CCOCC2)cc1)C1CC(=O)N(c2ccccc2)C1 (configuration not stated) | 7% | 4.5µM* | 6%[2.34 µM] | -19% | 2
COc1ccc2[nH]cc(/C=N/NS(=O)(=O)c3ccc(C)cc3)c2c1 | 13µM*[quencher] | ? | 15% | -7% | -3
O=C(N=Nc1c(O)[nH]c2ccc(Br)cc12)c1ccco1 | / | / | / | -7% | /
Cn1c(-c2ccc([N+](=O)[O-])cc2)nc2ccccc21 | -2% | -24% | -2% | -21% | 1
N#CC1=C(N)NC(SCC(=O)O)=C(C#N)C12CCCC2 | -13% | ? | -3% | -5% | 6
Nc1c(C(=O)N/N=C/c2cccnc2)oc2nc(-c3ccco3)cc(-c3ccco3)c12 | ? | 16µM* | ? | -17% | -7
CC(C)CN(C(=O)CN1CCN(c2ccc(O)cc2)CC1)c1c(N)n(CC(C)C)c(=O)[nH]c1=O | -22% | ? | -10% | -8% | -32*
CCOC(=O)C1(C)/C(=N/Nc2ccccc2Cl)C(=O)C(=O)N1c1ccccc1 (configuration not stated) | -29% | 14µM* | -14% | -13% | -5
COc1ccccc1N1CCN(c2csc3ccc(Cl)cc3c2=O)CC1 | -8% | ? | 6% | -18% | /
CCOC(=O)c1c(C)[nH]c(CCC(=O)Nc2ccc(C)c(F)c2)c1C | ? | -17% | 13% | -10% | /
CNC(=O)c1cnc2sc(N3CCCCCC3)nn2c1=O | -2% | -3% | -3% | -27% | /
COc1cc(-c2nc3ccccn3c2/N=C/c2ccccc2)ccc1O | -26% | ? | -15% | -10% | 4
CCCCn1c(NC(=O)CC)c(C#N)c2nc3ccccc3nc21 | 7% | 3% | 6% | -20% | -1
Cc1ccc(C(=O)Nc2nnc(S(=O)(=O)N3CCN(c4ccc(F)cc4)CC3)s2)cc1 | -17% | 2.5µM* | 6% | -2% | /
CCS(=O)(=O)c1ccc2oc(Nc3ccc(C(C)C)cc3)nc2c1 | ? | 40µM* | ? | -26% | 2
Cc1cc(N2CCN(C)CC2)nc2ccc(NC(=O)c3cccnc3Cl)cc12 | -17% | ? | -5% | -2% | -2
O=[N+]([O-])c1ccc(O)c(C2=NNC(c3ccccc3F)C2)c1 (configuration not stated) | -26% | 16µM* | 6% | -13% | 5
CC(Sc1cccc[n+]1[O-])C(=O)Nc1cccc([N+](=O)[O-])c1 (configuration not stated) | -7% | -2% | -7% | -23% | 1
S=c1[nH]c2cc3ccccc3cc2[nH]1 | -21% | ? | -11% | ? | -53*!
CC(/C=C\C=C\c1ccccc1)=N\NC(=O)c1cncc(Br)c1 | -14% | 10µM* | 3% | -13% | -1
COc1ccccc1NC(=S)Nc1cccc2cnccc12 | -12% | ? | ? | -6% | -19
Cc1ccc(/C=c2\s/c(=C(/C#N)C(=O)N3CCCC3)n(Cc3ccco3)c2=O)s1 | ? | 16µM* | -12% | -4% | -3
SMILES | Tau fluor cs | Tau fibril ThT | Tau fibril FP | USP1 inh | FBPA coupling cs
Cc1cc(NC(=O)N2CCC(CN3CCOCC3)CC2)ccc1Br | 4% | 5% | -10% | -7% | /
CCCN1CCCc2cc(CN)ccc21 | ? | 25µM* | -17% | 16µM* | -52*
CCc1ccc(OCC(=O)Nc2cc3oc4ccccc4c3cc2OC)c(Br)c1 | -1% | ? | -5% | -22% | /
COc1ccc(-c2nc(SCC(=O)Nc3ccc4c(c3)OCCO4)c(-c3ccc(F)cc3)[nH]2)cc1 | 8.9µM*[quencher] | -1% | ? | -25% | /
O=c1cc(-c2ccccc2)[nH]c2[nH]n(-c3ccccc3)c(=O)c12 | -22% | 20µM* | ? | -10% | 6
O=S(=O)(c1ccccc1)c1nc(-c2ccco2)oc1SCc1ccc(F)cc1 | ? | -1% | ? | -6% | /
COc1cccc(Cn2c(=O)cnc3cnc(Nc4cccc(OC)c4)nc32)c1 | / | / | / | / | 0
Cc1cc(C)c2c(-n3cccc3)c(C(=O)NCCCN3CCCCC3C)sc2n1 (configuration not stated) | -3% | -1% | -3% | ? | /
COc1cccc(C(=O)Nc2ccccc2-c2nnc(-c3cc(OC)ccc3Br)o2)c1 | -32% | -7% | -15% | -15% | /
COc1ccc(C(=O)CSC2=C(C#N)C3(CCCCC3)C(C#N)=C(N)N2)cc1 | ? | -12% | 8% | -20% | 1
O=c1[nH][nH]c(-c2ccccc2O)c1C(C[N+](=O)[O-])c1cccc(Cl)c1 (configuration not stated) | ? | 25µM* | -14% | -22% | 2
CSCCC(NS(=O)(=O)c1ccc2[nH]c(=O)c(=O)[nH]c2c1)C(=O)O (configuration not stated) | -10% | -7% | -11% | -4% | 3
Cc1cc(=O)oc(C)c1C(=O)O | 9% | 6% | -3% | 6% | 3
CCCCN(C(=O)C1=NN(c2ccccc2)C(=O)CC1)c1c(N)n(CCC)c(=O)[nH]c1=O | / | / | / | -22% | /
CC(=O)N1N=C(c2ccccc2)OC1c1ccc([N+](=O)[O-])s1 (configuration not stated) | -18% | ? | ? | 25µM* | -27
COc1cc(/C=C/C(=O)N2CCC=CC2=O)cc(OC)c1OC | -21% | 8.9µM* | ? | -16% | 3
COc1ccccc1CNC(=O)CSc1cc(C)[nH]c(=O)n1 | -12% | -12% | ? | -4% | /
